This is part of a sample that, as a whole, favours compounds with a hit. Of some 79,000 tested, about 15% had one in any assay. A number with no mark means an inactive call. Cut-off read from the data, not from the text of the source: active = growth inhibition above about 70%; inactive = the rest.
test: NCI Yeast Anticancer Drug Screen. Data for the sgs1 mgt1 strain (AID 161);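 note: 0% = growth of cultures given vehicle only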; settings: S. cerevisiae sgs1 mgt1 strain, at 50.0 µM, active compounds read high
Summary of the method: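 Mutant yeast exposed to compound; growth scored against vehicle-only wells.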

Compound | growth inhibition
Cc1cccc(CO)c1 | -25.1%
O=C(NCO)c1ccccc1 | -1.65%
CC1(C(=O)O)NC(C(=O)O)Cc2c1[nH]c1ccccc21 (configuration not stated) | 3.15%
COc1ccc(C2(O)CCCCC2)cc1 | 2.85%
NNc1ccccc1C(=O)O | -2.55%
CCS(=O)(=O)CCCl | 2.3%
COC1=CC(=O)c2nc(Cl)ccc2C1=O | 35.2%
COC(=O)c1ccccc1N(C)C | -3.8%
Cc1cc(=O)[nH]c(NN=C2CCCC2)n1 | -35.4%
CCOC(=O)C/C(C)=N\O | 7.9%
CC1(C)OC(=O)C(c2ccsc2)C(=O)O1 | -20.4%
O=C(Nc1ccccc1)OCCc1ccccc1 | 27.4%
C=CC(=O)OCCCCCCCC | -29.4%
Cc1c(C(=O)O)c(=O)n(-c2ccccc2)n1C | -8.75%
C=CCCCCCCCCCOC(C)=O | -20.4%
O=C(O)CSCSCC(=O)O | -8.8%
CC(=O)OC(OC(C)=O)C1CCCO1 (configuration not stated) | -2.1%
S=C1NCc2cncnc2N1 | -6.9%
Cc1ccncc1C(N)=O | -9.55%
CSC[C@H](NC(=O)COc1cccc2cnccc12)C(=O)NC(Cc1ccccc1)C(O)C(=O)N1CSC[C@H]1C(=O)NC(C)(C)C (some centres not stated) | -28.9%
CC1CC(O)C2C3(C)CCCC2(COC3=O)C12CCC1(CCOC1=O)O2 (configuration not stated) | 18.3%
CC(C)(C)n1nc(C2CC2)c(Br)c1NC(=O)c1ccccc1F | 8.7%

Reference: PubChem BioAssay (NCI)
